Most compounds without a hit are left out; they make up all but 3.6% or so of the library.
BoNT F protease: BoNT/F light chain protease inhibitors, primary screen, biochemical, flow cytometry, MLPCN library | Botulinum neurotoxin type F light chain protease (Clostridium botulinum) | Multiplex microsphere protease cleavage assay | inhibition, % at 10 µM | 0.22% of 360,000 active; in the data active = inhibition above about 35%, passing the limit was not always enough; inconclusive = no clear call, values can overlap the other calls
Anthrax LF prot: Bacillus anthracis LF protease inhibitors, primary screen, biochemical, multiplex microsphere, MLPCN library. Lethal factor (Bacillus anthracis), P15917. inhibition, % at 10 µM. multiplex microsphere protease cleavage assay. 0.12% of 360,000 active
Target sequence (P15917 whole entry, looked up): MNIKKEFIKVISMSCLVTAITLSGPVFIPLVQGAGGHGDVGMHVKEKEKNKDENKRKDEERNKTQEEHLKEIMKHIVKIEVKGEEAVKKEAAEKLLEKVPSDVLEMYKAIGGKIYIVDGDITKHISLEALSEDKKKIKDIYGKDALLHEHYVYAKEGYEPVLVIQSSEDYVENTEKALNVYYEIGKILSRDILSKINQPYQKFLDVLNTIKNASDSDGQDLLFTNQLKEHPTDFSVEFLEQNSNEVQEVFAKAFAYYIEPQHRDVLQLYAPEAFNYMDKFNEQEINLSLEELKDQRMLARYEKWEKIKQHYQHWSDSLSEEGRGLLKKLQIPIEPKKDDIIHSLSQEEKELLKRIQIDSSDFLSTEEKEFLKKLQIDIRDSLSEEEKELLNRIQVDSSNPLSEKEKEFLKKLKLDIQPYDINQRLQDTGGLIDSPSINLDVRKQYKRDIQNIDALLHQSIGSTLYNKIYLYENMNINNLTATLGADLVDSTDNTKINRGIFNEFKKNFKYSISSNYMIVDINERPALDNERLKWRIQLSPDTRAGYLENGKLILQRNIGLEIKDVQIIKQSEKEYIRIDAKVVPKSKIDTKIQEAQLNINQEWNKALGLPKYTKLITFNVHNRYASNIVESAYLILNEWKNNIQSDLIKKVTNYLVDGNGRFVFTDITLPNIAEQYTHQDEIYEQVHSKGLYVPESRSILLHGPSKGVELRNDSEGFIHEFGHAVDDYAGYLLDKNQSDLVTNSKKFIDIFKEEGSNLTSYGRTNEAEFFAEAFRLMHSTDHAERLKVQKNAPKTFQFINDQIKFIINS
BoNT A protease: BoNT/A light chain protease inhibitors, primary screen, biochemical, flow cytometry, MLPCN library | Botulinum neurotoxin type A light chain protease (Clostridium botulinum A str. ATCC 3502) | multiplex microsphere protease substrate cleavage | inhibition, % at 10 µM | 0.17% of 360,000 active | AID 588499, 2011
MazEF act: activators of E. coli MazEF toxin-antitoxin RNase, primary screen, biochemical, fluorescence, uHTS. 0.32% of 350,000 active. Endoribonuclease toxin MazF (Escherichia coli (strain K12)), P0AE70. FAM/BHQ RNA-DNA oligo cleavage fluorescence, 5 h. activation, % at 20 µM; in the data active = activation above about 50%
Autofluor counter: counter-screen for toxin protease inhibitors: compound fluorescence; compound autofluorescence counterscreen, microsphere flow cytometry; stronger effect = higher value; fluorescence intensity (no concentration beside the values); 3.1% of 360,000 active; in the data active = fluorescence intensity above about 16000; inconclusive = no clear call, values can overlap the other calls
Large screens that a line does not name were inactive. Cut-off read from the data, not from the text of the source, unless noted: active = inhibition above about 30%; inconclusive = no clear call, values can overlap the other calls; inactive = below that.

CN1/C(=C/C2CC(=O)N(c3cccc4ccccc34)C2=O)C(C)(C)c2ccccc21 (stereo not given)	Autofluor counter 20679
COCc1cc(=O)[nH]c(SCC(=O)Nc2ccccc2)n1	BoNT A protease inconclusive, Autofluor counter 22752
COc1ccc(OC)c(CNc2nc3ccccc3n2CCN2CCCCC2)c1	Autofluor counter 16368
CCOC(=O)N1CCN(C(=O)COc2ccc(S(=O)(=O)NCc3ccccc3)cc2)CC1	Autofluor counter 17159
S=C1NC2=C(C(c3ccc(Br)cc3)N1)N1CCC2CC1 (stereo not given)	none
COc1ccc2c(c1)C(=O)N1[C@H]3c4cc(Br)ccc4OC[C@@H]3[C@H](c3ccccc3)[C@]1(C)C(=O)N2	none
O=C(Nc1ccccc1Cl)N1CCSc2ccccc21	none
O=C(NCc1cccnc1)c1cc(C2CCCN(S(=O)(=O)c3cccs3)C2)on1 (stereo not given)	none (no result: MazEF act)
Cc1ccc(C2CC(=O)N3CN(Cc4ccco4)CSC3=C2C#N)cc1 (stereo not given)	Autofluor counter 20926
CCOc1ccc(-c2nnc(SCc3nc4ccccc4[nH]3)n2N)cc1	Autofluor counter 22829
CCOc1ccc(NC(=O)c2ccc(F)c(S(=O)(=O)N3CCCC3)c2)cc1	none
CCC1Nc2ccccc2-c2nnc(SC)nc2O1 (stereo not given)	none
O=C(O)c1ccc(/C=N/N2CCN(Cc3cccc4ccccc34)CC2)cc1	none
CCCCNc1nc(N(C)c2ccccc2)nc(-n2ccnc2)n1	Autofluor counter 23497
COCCn1c(SCC(=O)NCc2ccccc2)nc2ccccc21	none
CC1Oc2ccccc2N(CC(=O)Nc2ccccc2F)C1=O (stereo not given)	none
CCC(C)(C)n1nnnc1C(c1cc2ccc(OC)cc2[nH]c1=O)N1CCc2ccccc2C1 (stereo not given)	none
CCS(=O)(=O)Nc1cccc(C2=NN(S(=O)(=O)c3ccccc3)C(c3cccs3)C2)c1 (stereo not given)	Autofluor counter 22079
C[C@H](CO)N1C[C@H](C)[C@H](CN(C)C(=O)Nc2ccc(C(C)(C)C)cc2)OCc2cnnn2CCCC1=O	none
CCc1nc2ccccc2n(CCOCCn2c(=O)c(CC)nc3ccccc32)c1=O	Autofluor counter 21722
O=C1NC(=O)N(C2CCCCC2)CC1Br (stereo not given)	none
O=[N+]([O-])c1ccc2cc[nH]c2c1	none
CCN1C(=O)c2cccc3c(NC(=O)c4ccc5c(c4)OCCO5)ccc1c23	MazEF act 94.8
Cc1cc(NC(=O)c2cc(-c3ccco3)on2)n(-c2ccccc2)n1	Autofluor counter 23364
CC(C)c1ccc(C2CC(=O)N3CN(Cc4ccco4)CSC3=C2C#N)cc1 (stereo not given)	BoNT F protease inconclusive, Anthrax LF prot inconclusive, BoNT A protease inconclusive, Autofluor counter inconclusive
CCC(=O)Nc1nc(C)c(Oc2ccccc2)c(=O)[nH]1	none
CCC1S/C(=N/N=C/c2ccco2)N(Cc2ccccc2C)C1=O (stereo not given)	BoNT F protease inconclusive, Anthrax LF prot 41, BoNT A protease inconclusive
CCc1ccccc1OCC(=O)Nc1ccc(N2CCCC2)cc1C	Autofluor counter 23739
C/C(=C\C(=O)c1ccc(C)o1)Nc1ccc2c(c1)OCO2	Autofluor counter 23606
N#Cc1cccc(NC(=O)c2cc(C3CCCCN3C(=O)c3ccccn3)on2)c1 (stereo not given)	none (no result: MazEF act)
Cc1[nH]c2ccc(C(=O)OCC(=O)NC3(C#N)CCCCC3)cc2c1C	Anthrax LF prot inconclusive
Cc1oc2cc3oc(=O)cc(C)c3cc2c1C	none
COc1ccc(C(=O)NCC(=O)OCC(=O)N2CC(C)CC(C)C2)cc1 (stereo not given)	Autofluor counter 17297
COc1ccc(C(=O)Nc2cc(C(=O)c3ccccc3)c(C)oc2=O)cc1	none
O=C(NCCN1CCOCC1)c1cccs1	none
CCOc1ccc(N/C=C/C(=O)c2ccc3ccccc3c2)c([N+](=O)[O-])c1	Autofluor counter 16459
CCOC(=O)CNC(=O)Cn1cnc2c(nnn2-c2ccc(C)cc2)c1=O	Autofluor counter 18628
Cc1nc2c(C(=O)NCCc3ccccc3)c[nH]n2c(=O)c1Cl	Autofluor counter 21299
O=C(c1ccccc1F)N(Cc1cccs1)C1CCS(=O)(=O)C1 (stereo not given)	none
O=C(NCCCN1CCOCC1)c1cc(-c2ccc(Br)cc2)on1	Autofluor counter 18589
CCc1ccc(C=NC23CN4CN(CN(C4)C2)C3)s1	BoNT A protease inconclusive, Autofluor counter 16887
CCOC(=O)N1CCN(C(=O)CCc2ccc(S(=O)(=O)NCCc3ccccc3)cc2)CC1	Autofluor counter 22791
CCN(C(=O)CN1C(=O)NC2(CCCC2)C1=O)c1nc2c(C)cccc2s1	none
CCn1cc(C(=O)NCCCOC)c(=O)c2cc(S(=O)(=O)N3CCC(C)CC3)ccc21	none
Cc1ccc(S(=O)(=O)Cn2cnnn2)cc1	Autofluor counter 24828
O=C(Nc1nccs1)C1CC(=O)N(c2ccccc2Cl)C1 (stereo not given)	Autofluor counter 23519
Cn1cc(Br)c(C(=O)NC2C3CC4CC(C3)CC2C4)n1 (stereo not given)	BoNT A protease inconclusive, Autofluor counter 20443
Cc1cc(C)n(-c2nc3ccccc3nc2N2CCC(C)CC2)n1	BoNT A protease inconclusive, Autofluor counter 22810
Cc1ccc(CNc2nc(C)cs2)cc1	none
Cc1ccccc1-c1nc(CN2CCC(C(=O)NCC3CCCO3)CC2)c(C)o1 (stereo not given)	Autofluor counter 25315
Cc1nn(C)c(C)c1S(=O)(=O)NC1CCCC1	none
Cc1ccc2c(c1)C1CN(C)CCC1N2C(=O)Nc1cccc(C(F)(F)F)c1 (stereo not given)	none
COc1ccccc1C(=O)Oc1ccc2c(c1)O/C(=C\c1ccncc1)C2=O	MazEF act 206
Clc1ccc(-c2ccc(-c3nn4c(-c5ccco5)nnc4s3)o2)cc1	none
COC(=O)c1c(NC(=O)c2nc3ccccc3s2)sc2c1CC(C)(C)NC2(C)C	MazEF act 53
CCCCn1c(SCC(=O)NC(=O)Cc2ccccc2)nc2ccccc2c1=O	none
O=C(O)COc1ccccc1-c1ccccc1	none
Cn1c(SCCOc2ccccc2Cl)nnc1-c1cccs1	Autofluor counter 22281
O=C(NCc1ccccc1)c1cc(-c2ccco2)on1	none
O=C(CC[C@H]1O[C@@H](n2ccc(=O)[nH]c2=O)[C@H](O)[C@@H]1O)NCC1CCCO1 (stereo not given in full)	none (no result: MazEF act)
CSC1=N/C(=C\c2ccc(C)s2)C(=O)S1	MazEF act 532.4
CCCCn1c(N)c(N(CC(C)C)C(=O)c2ccc3c(c2)NC(=O)C(C)S3)c(=O)[nH]c1=O (stereo not given)	none
COc1ccc2cc(C(c3nnnn3C3CCCC3)N3CCc4ccccc4C3)c(=O)[nH]c2c1 (stereo not given)	none
Clc1ccccc1CSc1ncn(-c2ccccc2)n1	Autofluor counter 21905

High-throughput results: PubChem, several laboratories
